# HMGR II inh = blocks class II HMG-CoA reductase of Enterococcus faecalis | purified E. faecalis HMGR, NADPH absorbance 340 nm kinetic | inhibition, % at 10 µM | 0.41% of 190,000 active;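 active means inhibition above a set limit, the median over all tested compounds plus 3 SD, cut at about 9.5% in these data; inconclusive means no clear call, values can overlap the other calls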;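 further: enzyme runs in reverse so mevalonate oxidation gives rising NADPH absorbance; 0% = complete reaction with DMSO and 100% = background rate lacking mevalonate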
# PHOSPHO1 block = PHOSPHO1 (human) inhibition. recombinant PHOSPHO1, absorbance phosphatase assay. inhibition, % at 13.3 µM. 1.1% of 290,000 active. Q8TCT1; in the data active means inhibition above about 60%
# PABP polyA inh = blocks human PABP binding to poly(A) RNA; P11940; fluorescence polarization; calls only at 35 µM; 1% of 290,000 active; AID 2014;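 further: calls also rest on retests at 20 µM and on dose response follow-up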
# MLLE-PAM2 inh = inhibitors of microRNA-mediated deadenylation, human PABP1 MLLE binding; 0.36% of 360,000 active; GST-MLLE / FITC-PAM2 fluorescence polarization; AID 588489; P11940; inhibition, % at 20 µM; in the data active means inhibition above about 35%, passing the limit was not always enough;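 further: plate controls were DMSO wells with GST-MLLE for no effect and wells lacking GST-MLLE protein for full effect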
# eIF4H FP inh = inhibitors of RNA binding by human eIF4H. inhibition, % at 35 µM. 0.94% of 290,000 active. eIF4H fluorescence polarization binding assay;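 further: calls also rest on retests at 20 µM and on dose response follow-up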
# An asterisk follows results filed as active; i = inactive; u = inconclusive; x = no result shown; + = active, no number. The list is not random: actives were taken first. Their share in the collection is about 2.4%. Unless noted, how the calls were made is not given here.
SMILES,HMGR II inh,PHOSPHO1 block,PABP polyA inh,MLLE-PAM2 inh,eIF4H FP inh
CCOC(=O)/C(=C\c1ccc(C)cc1)NC(=O)c1ccccc1,-4.4,41.1,+,5.3,77.7*
N[C@@H](Cc1cc(I)c(Oc2ccc(O)c(I)c2)c(I)c1)C(=O)O,-2.8,-9.9,i,-91.1,38.7
O=C(NNC(=O)c1cc2cc3ccccc3nc2s1)c1cccc(C(F)(F)F)c1,-5.9,-25.8,i,15.9,51.3*
O=C(Nc1ccccc1N1CCCC1)c1cc2ccccc2o1,1.9,10.4,i,40.7*,8.7
O=C(CSc1ccccn1)N1CCN(c2cccc(Cl)c2)CC1,-2.3,82.6*,i,13.2,2.8
O=C(NCc1ccco1)/C(=C\c1ccco1)NC(=O)c1cccs1,-9.7,30.4,i,3.5,34.1
CN1CCN(S(=O)(=O)c2ccc(N(C)Cc3c(F)cccc3Cl)nc2)CC1,x,x,x,6.3,x
O=C(CCc1ccccc1)NC(=S)Nc1ccc(S(=O)(=O)N2CCOCC2)cc1,-2.8,-5.0,i,44.1*,-5.3
CN(C)c1ccc(C(c2nnnn2C(C)(C)C)N2CCN(C(=O)c3ccco3)CC2)cc1 (configuration not stated),-5.2,88.2*,i,6.1,3.4
Cc1cccc(N(C(=O)c2ccco2)C(C(=O)NC2CCCC2)c2ccco2)c1C (configuration not stated),x,26.6,i,7.8,13.8
CCOC(=O)CSc1c(-c2ccccc2)c2cc(Cl)ccc2[nH]c1=O,-3.3,10.9,i,5.3,+
Cc1ccc(NC(=O)CSc2ccc(-c3cccnc3)nn2)c(C)c1,x,72.8*,i,15.6,12.4
CCOC(=O)CN(C(=O)CSc1nnc(COc2ccc(OC)cc2)n1C)c1ccccc1,-3.5,73.5*,i,-11.5,-1.0
Cc1ccc(Cn2c(C)c(C(=O)NCc3cccs3)sc2=O)cc1,x,x,x,6.3,x
Fc1cccc(-n2c(-c3cccs3)nc3nc4ccccc4nc32)c1,x,24.8,i,x,8.9
Nn1c(SCC(=O)Nc2ccccc2F)nnc1-c1cccnc1,-1.2,68.8*,i,-66.1,-6.0
COc1ccc(C)cc1NC(=O)COC(=O)C1CCN(C(=O)c2ccc(Cl)cc2)CC1,18.9*,24.7,i,13.2,-4.5
O=C1NC(=S)/C(=C\c2ccc(-c3ccccc3Cl)o2)S1,2.4,-12.9,i,70.5,u
O=c1[nH]c(SCc2ccccc2)nc2[nH]ncc12,3.5,63.7*,i,-12.1,-0.2
COCCN1C[C@@H](CO)O[C@@H](n2cnc3c(NCc4ccco4)ncnc32)C1,x,x,x,-7.7,x
O=C(CSc1ncc(-c2ccccc2)[nH]1)Nc1cccc(O)c1,-5.0,93.5*,i,26.5,0.8
Cc1cc(NS(=O)(=O)c2ccc(NC(=O)CSc3nc4ncc(Cl)cc4[nH]3)cc2)nc(C)n1,x,11.7,i,-51.5,2.5
CC(C)C(c1nnnn1Cc1ccccc1)N(CCCO)Cc1cc2cc3c(cc2[nH]c1=O)OCO3 (configuration not stated),3.5,-4.9,+,27.6,111.1*
CC(Sc1nc2ccccc2c(=O)n1C)C(=O)N(C)C1CCCCC1 (configuration not stated),x,x,x,-20.3,x
CN1CCN(C(=O)CCCN2C(=O)/C(=C/c3ccc(Cl)cc3)SC2=S)CC1,x,x,x,7.1,x
SMILES,HMGR II inh,PHOSPHO1 block,PABP polyA inh,MLLE-PAM2 inh,eIF4H FP inh
Cc1ccc(-c2n[nH]c(=S)n2/N=C/C=C/c2ccccc2[N+](=O)[O-])cc1,-1.0,99.2*,i,-31.3,9.2
COc1ccccc1-c1nc2s/c(=C\c3cccs3)c(=O)n2n1,-3.1,-14.2,i,-0.7,5.0
CCN(CC)C(=O)C1=C(C)N(CCCOC)C(=O)C(CC(=O)NCc2ccco2)C1 (configuration not stated),x,x,x,-1.2,x
COc1ccc(CNC(=O)CSc2nc(-c3ccccc3)cc(-c3cccs3)c2C#N)cc1,-3.3,17.4,i,15.9,0.4
O=C(O)c1ccc2c(c1)C(=O)N(c1cccc3ccccc13)C2=O,x,37.3,i,-1.5,-5.1
Cc1ccc(-n2c(-c3ccco3)nc3nc4ccccc4nc32)cc1F,0.8,-18.6,i,-34.0,72.0
c1ccc(SCc2cn(C[C@H]3CC[C@@H]([C@@H]4CC[C@H](Cn5cc(CSc6ccccc6)nn5)O4)O3)nn2)cc1,x,-1.7,i,1.6,2.2
Cc1ccc(Cl)cc1N1CCN(S(=O)(=O)c2ccc3c(c2)CC(=O)N3C)CC1,x,47.7,i,11.4,-5.0
CCOC(=O)c1nc2sc3c(c2c(=O)[nH]1)CCCC3,-1.2,-14.4,+,-5.8,u
COc1ccc(-c2cc(-c3cccs3)c(C#N)c(SCC(=O)NCc3ccco3)n2)cc1,-0.7,-13.6,i,7.9,55.2*
